Measurements reported in PubChem BioAssay AID1159580 (chemical genetic matrix, 2015).
Several values for one entry are separate records, joined by “and”; a condition that tells them apart may be missing. Identical values can stand only once. Hit rate of the full screen: of about 5,500 compounds, about 2,000 (36%) were called active. Not shown: some 18% with an inconclusive outcome. Rule as the data show it: active = normalized growth mostly below about 0.91 (no sharp cut-off); inconclusive = no clear call, values can overlap the other calls; inactive = mostly above about 0.92. This is one part of the list.

Test: chemical genetic growth profiling, strain panel (AID 1159580);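 also: tested at 20 µM; growth read once vehicle control cultures reached saturation at 30 °C; 1 = growth at the plate median or of vehicle wells; lower values mean less growth of the strain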
Conditions: S. cerevisiae deletion strains, growth OD

Measured: normalized growth

CN[C@@H]1[C@H](O)[C@H](NC)[C@H]2O[C@@]3(O)C(=O)C[C@@H](C)O[C@H]3O[C@@H]2[C@H]1O
inactive: locus YAL013W, strain DEP1, active compounds read low 1.01 | locus YAL021C, strain ccr4, active compounds read low 0.982 | locus YAL026C, strain drs2, active compounds read low 1 | locus YAL030W, strain snc1, active compounds read low 1 | locus YBL061C, strain skt5, active compounds read low 1.01 | locus YBR009C, strain hhf1, active compounds read low 0.976 | locus YBR021W, strain FUR4, active compounds read low 0.997 | locus YBR023C, strain chs3, active compounds read low 1 | locus YBR171W, strain sec66, active compounds read low 1.01 | locus YBR229C, strain ROT2, active compounds read low 1.01 | locus YBR231C, strain swc5, active compounds read low 1.01 | locus YBR279W, strain paf1, active compounds read low 0.988 | locus YCL011C, strain gbp2, active compounds read low 0.991 | locus YCL016C, strain dcc1, active compounds read low 0.984 | locus YCL029C, strain bik1, active compounds read low 1.03 | locus YCL061C, strain MRC1, active compounds read low 1.02 | locus YCL069W, strain vba3, active compounds read low 1 | locus YCR088W, strain abp1, active compounds read low 1 | locus YDL005C, strain med2, active compounds read low 1 | locus YDL035C, strain GPR1, active compounds read low 1.02 | locus YDL040C, strain nat1, active compounds read low 1.01 | locus YDL074C, strain BRE1, active compounds read low 1.02 | locus YDL101C, strain DUN1, active compounds read low 1.02 | locus YDL134C, strain PPH21, active compounds read low 1.01 | locus YDL185W, strain tfp1, active compounds read low 1.02 | locus YDL192W, strain arf1, active compounds read low 1.02 | locus YDR001C, strain nth1, active compounds read low 0.997 | locus YDR069C, strain doa4, active compounds read low 1.02 | locus YDR101C, strain arx1, active compounds read low 1.02 | locus YDR137W, strain rgp1, active compounds read low 0.989 | locus YDR150W, strain NUM1, active compounds read low 1.01 | locus YDR159W, strain sac3, active compounds read low 0.969 | locus YDR162C, strain NBP2, active compounds read low 1.03 | locus YDR195W, strain ref2 0.99 | locus YDR297W, strain sur2, active compounds read low 1 | locus YDR318W, strain mcm21, active compounds read low 1.03 | locus YDR334W, strain swr1, active compounds read low 1 | locus YDR335W, strain msn5, active compounds read low 1 | locus YDR388W, active compounds read low 1.02 | locus YDR392W, strain spt3, active compounds read low 0.956 | locus YDR502C, strain sam2, active compounds read low 1.02 | locus YEL003W, strain gim4, active compounds read low 1 | locus YEL037C, strain rad23, active compounds read low 0.998 | locus YEL061C, strain CIN8 (second series), active compounds read low 0.991 | locus YEL061C, strain CIN8, active compounds read low 1.01 | locus YER015W, strain faa2, active compounds read low 1 | locus YER016W, strain bim1, active compounds read low 0.974 | locus YER110C, active compounds read low 1.03 | locus YER111C, strain swi4, active compounds read low 1.01 | locus YER155C, strain BEM2 (second series), active compounds read low 1.04 | locus YER155C, strain BEM2, active compounds read low 1.01 | locus YER167W, strain BCK2, active compounds read low 1.02 | locus YFR010W, strain ubp6, active compounds read low 1.02 | locus YGL078C, strain dbp3, active compounds read low 1.02 | locus YGL086W, strain mad1, active compounds read low 1.02 | locus YGL167C, strain pmr1, active compounds read low 1.02 | locus YGL173C, strain kem1, active compounds read low 1.03 | locus YGL227W, strain vid30, active compounds read low 1.01 | locus YGL240W, strain doc1, active compounds read low 1.03 | locus YGL248W, strain PDE1, active compounds read low 1.02 | locus YGL253W, strain hxk2, active compounds read low 0.973 | locus YGR078C, strain PAC10, active compounds read low 1.02 | locus YGR135W, strain pre9, active compounds read low 1.02 | locus YGR229C, strain SMI1, active compounds read low 1.02 | locus YGR252W, strain gcn5, active compounds read low 1.01 | locus YHR013C, strain ard1, active compounds read low 0.993 | locus YHR027C, strain rpn1, active compounds read low 0.993 | locus YHR030C, strain SLT2, active compounds read low 1.02 and 0.968 | locus YHR079C, strain IRE1 (second series), active compounds read low 1.03 | locus YHR079C, strain IRE1, active compounds read low 0.953 | locus YHR094C, strain hxt1, active compounds read low 1.02 | locus YHR129C, strain ARP1, active compounds read low 1.01 | locus YHR142W, strain chs7, active compounds read low 0.995 | locus YHR200W, strain rpn10, active compounds read low 1 | locus YIL066C, strain RNR3, active compounds read low 1.01 | locus YIL073C, strain SPO22, active compounds read low 1.04 | locus YIL125W, strain kgd1, active compounds read low 1.01 | locus YIR030C, strain dcg1, active compounds read low 1.02 | locus YJL092W, strain hpr5, active compounds read low 1.01 | locus YJL095W, strain BCK1 (second series), active compounds read low 1.01 | locus YJL095W, strain BCK1, active compounds read low 1.02 and 0.984 | locus YJL115W, strain asf1, active compounds read low 0.998 | locus YJL129C, strain trk1, active compounds read low 1.01 | locus YJL134W, strain LCB3, active compounds read low 1.01 | locus YJL154C, strain vps35, active compounds read low 0.991 | locus YJL164C, strain tpk1, active compounds read low 0.987 | locus YJL166W, strain qcr8, active compounds read low 1.02 | locus YJL168C, strain set2, active compounds read low 1.02 | locus YJL187C, strain SWE1 (second series), active compounds read low 1.02 | locus YJR043C, strain POL32, active compounds read low 1.01 | locus YJR066W, strain TOR1, active compounds read low 0.977
